Data on 13 compounds can be found in PubChem BioAssay (NCI).

Compounds without any hit were thinned out: in the full panel of roughly 83,000, 20% have a hit.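 96-well plates, one dose, 48 hours. Percent growth reported; active if below 10.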 Values without a mark were called inactive. Activity calls are given as the source filed them.

Assay in all cases: NCI-60 one-dose screen, 48 h (100 = growth as untreated, 0 = no growth, -100 = all killed)
Common to all, as to conditions: 10 µM unless noted

The test system of assay [1] is NCI-H23 lung.
The test system of assay [2] is NCI-H226 lung.
Assay [3] deals with NCI-H322M lung.
The subject of assay [4] is HOP-62 NSCLC.
Assay [5] concerns NCI-H460 lung.
In assay [6] the test system is HOP-92 NSCLC.
The test system of assay [7] is NCI-H522 lung.
The test system of assay [8] is A549/ATCC NSCLC.
The test system of assay [9] is 786-0 renal.
For assay [10], the system named is COLO 205 colon.
Assay [11] relates to DU-145 prostate.
The subject of assay [12] is K-562 leukemia.
The subject of assay [13] is MALME-3M melanoma.
Assay [14] concerns MDA-MB-231 breast.
Assay [15] concerns RXF 393 renal.
In assay [16] the test system is SF-268 CNS.
In assay [17] the test system is SF-295 CNS.
Assay [18] deals with SF-539 CNS.
The test system of assay [19] is UACC-257 melanoma.
Assay [20] has as its system M14 melanoma.

Regarding `CC(=O)Cc1nsc(NC(=O)c2cc(-c3cc(Cl)ccc3Cl)oc2C)n1`, the growth in assay [1] is 99.5%; in [2] it was 94.5%; in assay [3], 104%; in assay [4], 102%; in assay [5], 103%; in assay [6], 112%. The growth in assay [7] is 90.2%; in [8], 98.8%; in [9], 97%; in [10] it was 115%; in assay [11], 110%; in assay [12], 102%. Further, the growth in [13] is 113%; in [14] it was 101%; in [15], 103%; in assay [16], 98.8%; in [17], 99.6%; in [18], 102%. In addition, the growth in assay [19] was 93.8%; in [20], 102%.

For the compound `COc1cc2nc3cc([N+](=O)[O-])ccc3c(NCCCNCCO)c2cc1OC`, the growth was -29.1% (active) in [1]; -39.5% (active) in assay [2]; -27.7% (active) in [3]; -60.6% (active) in [4]; -39% (active) in assay [5]; -46.4% (active) in assay [6]. Moreover, the growth in assay [7] was -52% (active); in [8], -26.6% (active); in assay [9], -39.2% (active); in assay [10], -76.2% (active); in assay [11] it was -31.2% (active); in assay [12], -19% (active). Also, the growth in assay [13] is -82.6% (active); in [14] it was -54.5% (active); in [15] it was -58.8% (active); in assay [16], -46.8% (active); in [17] it was -20.7% (active); in assay [18], -36.2% (active). The growth in [19] was -53.4% (active); in assay [20] it was -66.5% (active).

On to `O=C1CCC(C(=O)N/N=C/c2ccc([N+](=O)[O-])cc2)N1` (stereo not given), for which the growth in assay [1] was 98.6%; in [2], 106%; in assay [3], 102%; in [4] it was 110%; in assay [5], 101%; in [6], 89.1%. Besides, the growth in [7] was 96.1%; in assay [8], 102%; in [9] it was 95.5%; in assay [10], 108%; in assay [11], 103%; in assay [12] it was 103%. The growth is 101% in [13]; 109% in assay [14]; 111% in [15]; 96.7% in assay [16]; 99.7% in assay [17]; 93.7% in assay [18]. Moreover, the growth in assay [19] is 106%; in assay [20], 104%.

As to `CC(CN)[C@@H]1CC[C@]2(CO)CC[C@]3(C)[C@H](CC[C@@H]4[C@@]5(C)CCC(NCCO)C(C)(C)[C@@H]5CC[C@]43C)[C@@H]12` (stereo not given in full), the growth in assay [1] is 89.6%; in assay [2], 95.8%; in assay [3], 86.8%; in [4] it was 86.6%; in assay [5], 4.46% (active); in assay [6], 61.6%. Moreover, the growth in assay [7] was 59.3%; in assay [8], 59.2%; in assay [9], 59.2%; in assay [10] it was 67.5%; in [11], 63.5%; in [12], -49.4% (active). For the same compound, the growth in assay [13] was -35.5% (active); in assay [14] it was 13.6%; in [15], 58.6%; in [16], 60.6%; in assay [17] it was 70.9%; in [18] it was 65.8%. For the same compound, the growth in assay [19] was 84.9%; in assay [20] it was -2.37% (active).

For `CCCCC/C=C/CCC(=O)N[C@H]1[C@H](Oc2c3cc4cc2Oc2ccc(cc2Cl)[C@@H](O[C@@H]2O[C@H](CO)[C@@H](O)[C@H](O)[C@H]2NC(C)=O)[C@@H]2NC(=O)[C@H](NC(=O)[C@@H]4NC(=O)[C@H]4NC(=O)[C@@H](Cc5ccc(c(Cl)c5)O3)NC(=O)[C@@H](N)c3ccc(O)c(c3)Oc3cc(O)cc4c3)c3ccc(O)c(c3)-c3c(O[C@H]4O[C@H](CO)[C@@H](O)[C@H](O)[C@@H]4O)cc(O)cc3[C@H](C(=O)O)NC2=O)O[C@H](CO)[C@H](O)[C@@H]1O`, the growth in [1] is 93.4%; in [2], 105%; in assay [3], 108%; in assay [4] it was 113%; in [5], 107%; in assay [6], 96.4%. The growth was 103% in [7]; 99.8% in assay [8]; 101% in [9]; 103% in assay [10]; 112% in [11]; 98.6% in assay [12]. The growth is 108% in assay [13]; 100% in assay [14]; 112% in assay [15]; 98.5% in assay [16]; 94.8% in assay [17]; 110% in assay [18]. The values for the growth in assay [19] and in [20] were 89.4% and 109%, respectively.

Consider `COc1ccc(-c2ccc(-c3ccc(C(=N)N)o3)o2)cc1`, for which the growth in assay [1] was 35.6%; in assay [2] it was 78.2%; in assay [3], 56.1%; in assay [4] it was 46.4%; in [5], 0.541% (active); in assay [6], 27%. Further, the growth in [7] is 1.71% (active); in assay [8], 1.8% (active); in assay [9] it was 21.9%; in assay [10] it was -45.8% (active); in [11], 6.23% (active); in assay [12] it was -9.69% (active). Further, the growth is 57.1% in assay [13]; 8.3% (active) in [14]; 25.1% in assay [15]; 39.8% in assay [16]; 35.6% in assay [17]; 23% in [18]. The figures for the growth in [19] and in assay [20] were 37.9% and 35.1%, respectively.

`O=C(Nc1ccccc1CNc1nc(Nc2ccc(OCCN3CCCC3)cc2)ncc1Cl)NC1CCCCC1`: the growth in assay [1] was 87.2%; in assay [2], 97%; in assay [3], 109%; in assay [4], 83.3%; in assay [5], 89.8%; in assay [6], 65.5%. Further, the growth in [7] is 113%; in [8], 85.4%; in assay [9] it was -25.2% (active); in [10] it was 89.3%; in [11], 82.8%; in assay [12] it was 6.79% (active). The growth in [13] is 67.7%; in assay [14], 69.7%; in [15] it was 56.8%; in assay [16], 73.1%; in [17], 82%; in [18], 84.3%. The results for the growth in assay [19] and in assay [20] were 78.3% and 31.1%, respectively.

Regarding `OC1CSSC1Cn1cnc2c(Nc3ccc(F)c(Cl)c3)ncnc21` (stereo not given), the growth in [1] is 60.2%; in assay [2], 87.9%; in [3], 74.1%; in assay [4], 93.2%; in [5], 68.4%; in assay [6] it was 137%. For the same compound, the growth is 69.2% in assay [7]; 77.5% in assay [8]; 108% in assay [9]; 111% in [10]; 85.8% in [11]; 32.5% in assay [12]. Besides, the growth in [13] is 65.1%; in [14], 84.6%; in [15] it was 114%; in assay [16], 81.8%; in assay [17], 106%; in assay [18], 93.2%. Besides, the growth was 82% in assay [19] and -65.9% (active) in assay [20].

Turning to `CCOC(=O)c1ccc2c(c1)c1c(C)c3cnccc3c(C)c1n2C`, the growth in [1] was -51.2% (active); in assay [2], -33.6% (active); in assay [3], -14.1% (active); in assay [4], -47.3% (active); in assay [5] it was -17.2% (active); in assay [6] it was -24.2% (active). For the same compound, the growth in assay [7] is -79.1% (active); in assay [8], -11.8% (active); in assay [9], -95.7% (active); in assay [10] it was -63.9% (active); in [11], -17% (active); in assay [12] it was 0.0057% (active). The growth in assay [13] is -91.3% (active); in [14], -55.9% (active); in assay [15] it was -83% (active); in assay [16], -15.9% (active); in [17], -24.3% (active); in assay [18], -95.8% (active). In addition, the growth is -42.2% (active) in assay [19] and -88.3% (active) in assay [20].

For the compound `Oc1cccc(-c2nc(-c3n[nH]c(=S)n3-c3ccccc3)cc3c2[nH]c2ccccc23)c1`, the growth in assay [1] was 43.3%; in assay [2] it was 52.6%; in assay [3] it was 13.7%; in [4], 28.4%; in [5], 8.82% (active); in assay [6], 63.3%. Besides, the growth is -28.3% (active) in [7]; 48.3% in assay [8]; 18.4% in [9]; 68% in assay [10]; 27.7% in assay [11]; 11.1% in [12]. For the same compound, the growth in assay [13] was 44.4%; in [14], 45.7%; in assay [15], -15.7% (active); in [16], 28.6%; in assay [17], 3.87% (active); in assay [18] it was -15.2% (active). Also, the values for the growth in assay [19] and in [20] were 66.7% and 24.6%, respectively.

In the case of `O=C1C=CC2(O)OC(c3ccccc3)CC(=O)C2=C1O` (stereo not given), the growth in assay [1] is 79.2%; in assay [2] it was 99.7%; in assay [3], 90%; in assay [4], 86.5%; in assay [5] it was 93.6%; in [6] it was 93.8%. The growth in [7] is -17% (active); in [8], 85.6%; in [9] it was 93.6%; in assay [10], 118%; in [11] it was 15.7%; in assay [12], 72.6%. The growth in [13] was 95.7%; in assay [14], 73.2%; in assay [15] it was 94%; in [16] it was 40.4%; in assay [17], 107%; in [18] it was 86.1%. In addition, the growth in assay [19] is 87.9%; in [20] it was 90.3%.

For `COc1ccccc1-c1nc2ccc3[nH]ncc3c2c2c1CCCC2`, the growth is 69% in [1]; 81.4% in assay [2]; 82.8% in assay [3]; 61.2% in assay [4]; 82.5% in assay [5]; 70.5% in [6]. Besides, the growth in assay [7] was 55%; in assay [8], 65.2%; in [9], 67.7%; in assay [10], 74.7%; in [11] it was 73.5%; in [12] it was 83.3%. Moreover, the growth in assay [13] is 99.2%; in [14], 62.4%; in [15], 51.2%; in [16] it was 55.6%; in assay [17], 70.5%; in [18], 50.5%. The results for the growth in [19] and in assay [20] were 86.4% and 76.3%, respectively.

With `CN1CCN(Cc2ccc(NC(=O)c3cncc(C#Cc4c(N)ncc5c(F)cccc45)c3)cc2C(F)(F)F)CC1`, the growth in [1] is -66.3% (active); in assay [2], 14%; in [3], -23.7% (active); in assay [4], -80.2% (active); in assay [5], -48% (active); in assay [6] it was -58.8% (active). For the same compound, the growth in [7] was -76% (active); in assay [8], -90.6% (active); in [9], -79% (active); in assay [10] it was -83.6% (active); in assay [11], -90.3% (active); in assay [12], -66.9% (active). In addition, the growth in assay [13] is -74.3% (active); in [14], -89.6% (active); in assay [15] it was -91.5% (active); in assay [16], -63.6% (active); in assay [17] it was -70.6% (active); in assay [18], -95.4% (active). The growth in assay [19] is -73% (active); in assay [20], -66% (active).
